# Several values for one entry are separate records, joined by “and”; a condition that tells them apart may be missing. Equal entries are not always repeated. Results filed as inconclusive are left out. Where a call stands in place of a potency, no number is given. Activity calls are given as the source filed them. Unless noted, the call rests on the fitted dose curve; in most records, active means well fitted curve in the direction sought with a large enough effect in the repeat runs; inconclusive means weak or mixed curves; inactive means no such curve, though single readings can be large; an effect the other way counts as inactive or inconclusive.
# Assays:
# [1] = qHTS assay to test for compound auto fluorescence at 535 nm (green) in HEK293 cells (AID 720680)
# [2] = qHTS assay to test for compound auto fluorescence at 460 nm (blue) in HEK293 cell free culture (AID 720681)
# Summary of the method: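 Blue fluorescence (Ex 405/Em 460 nm, triamterene-equivalent) was read immediately after pin transfer of compound or DMSO into medium (DMEM, 10% FBS) without cells.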
# [3] = qHTS assay to test for compound auto fluorescence at 535 nm (green) in HEK293 cell free culture (AID 720682)
# Summary of the method: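 Each library compound, or DMSO control, is added by pintool to medium alone, comprising DMEM and 10% FBS. Emission at 535 nm following 485 nm excitation is quantified against fluorescein.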
# [4] = qHTS assay to test for compound auto fluorescence at 590 nm (red) in HEK293 cell free culture (AID 720683)
# Summary of the method: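 Red-channel autofluorescence of compounds in culture medium (DMEM, 10% FBS), no cells, measured at 540/590 nm. Rose Bengal sodium is the reference fluorophore for equivalence.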
# [5] = qHTS assay to test for compound auto fluorescence at 590 nm (red) in HepG2 cell free culture (AID 720684)
# Summary of the method: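 Cell-free; medium MEM + 10% FBS; compound or DMSO added by pintool; read Ex 540/Em 590 nm; Rose Bengal sodium as red reference fluorophore.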
# [6] = qHTS assay to test for compound auto fluorescence at 460 nm (blue) in HepG2 cell free culture (AID 720685)
# Summary of the method: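 Cell-free plates of MEM plus 10% FBS received 23 nL compound or DMSO vehicle; blue-channel (405/460 nm) intensity scored against triamterene as reference fluorophore.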
# [7] = qHTS assay to test for compound auto fluorescence at 535 nm (green) in HepG2 cell free culture (AID 720686)
# [8] = qHTS assay to test for compound auto fluorescence at 460 nm (blue) in HepG2 cells (AID 720687)
# Summary of the method: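 Blue-channel autofluorescence (Ex/Em 405/460 nm, triamterene-equivalent) was measured after 1 hr compound exposure at 37 C, 5% CO2. Cells were HepG2, plated overnight at 37 C in MEM plus 10% FBS.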
# [9] = qHTS assay to identify small molecule antagonists of the glucocorticoid receptor (GR) signaling pathway - cell viability counter screen (AID 720693); further: nearly all actives have a fitted effect of over 55% in size; further: potency means the concentration at half of the fitted maximal effect
# [10] = qHTS assay for identifying genotoxic compounds that show differential cytotoxicity against isogenic chicken DT40 cell lines with known DNA damage response pathways - wild type cell line (AID 743012); further: nearly all actives have a fitted effect of over 60% in size; further: potency means the concentration at half of the fitted maximal effect
# Summary of the method: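 CellTiter-Glo luminescence readout of viability in wild type DT40 cells after 40 h compound exposure at 37 C/5% CO2; 300 cells/well; reagent incubated 30 min at room temperature before reading.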
# [11] = qHTS assay for identifying genotoxic compounds that show differential cytotoxicity against isogenic chicken DT40 cell lines with known DNA damage response pathways - Rev3 mutant cell line (AID 743014); further: nearly all actives have a fitted effect of over 55% in size; further: potency means the concentration at half of the fitted maximal effect
# [12] = qHTS assay for identifying genotoxic compounds that show differential cytotoxicity against isogenic chicken DT40 cell lines with known DNA damage response pathways - Rad54/Ku70 mutant cell line (AID 743015); further: nearly all actives have a fitted effect of over 60% in size; further: potency means the concentration at half of the fitted maximal effect
# [13] = qHTS assay to identify small molecule antagonists of the androgen receptor (AR) signaling pathway - cell viability counter screen (AID 743033; further: nearly all actives have a fitted effect of over 45% in size; further: potency means the concentration at half of the fitted maximal effect)
# [14] = target: Androgen receptor (Homo sapiens) (UniProt P10275); experiment: qHTS assay to identify small molecule agonists of the androgen receptor (AR) signaling pathway using the MDA cell line (AID 743040; further: nearly all actives have a fitted effect of over 20% in size)
# Summary of the method: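 Luciferase agonist assay: 16 h compound exposure at 37C without CO2 in MDA-kb2 AR-luc cells, whose MMTV promoter responds to both AR and GR. Luminescence measured after 30 min room-temperature incubation with ONE-Glo.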
# [15] = qHTS assay to identify small molecule antagonists of the androgen receptor (AR) signaling pathway using the MDA cell line - cell viability counter screen (AID 743041; further: nearly all actives have a fitted effect of over 45% in size; further: potency means the concentration at half of the fitted maximal effect)
# Summary of the method: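 Viability read by CellTiter-Fluor fluorescence in the same wells as the antagonist screen, added after 15.5 h of a 16 h, 37C exposure. Human breast carcinoma MDA-kb2 AR-luc cells, compounds co-dosed with agonist R1881.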
# [16] = target: Androgen receptor (Homo sapiens) (UniProt P10275); experiment: qHTS assay to identify small molecule antagonists of the androgen receptor (AR) signaling pathway using the MDA cell line (AID 743042; further: nearly all actives have a fitted effect of over 55% in size; further: potency means the concentration at half of the fitted maximal effect)
# Summary of the method: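 Antagonist mode: compounds plus R1881 agonist added to MDA-kb2 AR-luc cells, incubated 16 h at 37C. Luciferase reporter luminescence quantified, with multiplexed CellTiter-Fluor readout for cell viability.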
# [17] = target: Androgen receptor (Homo sapiens) (UniProt P10275); experiment: qHTS assay to identify small molecule antagonists of the androgen receptor (AR) signaling pathway (AID 743035; active means well fitted inhibition curve with a large enough effect in the signal ratio in the repeat runs, not every such curve was filed as active; the % refers to the signal ratio; further: potency means the concentration at half of the fitted maximal effect)
# Summary of the method: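 AR-bla HEK293 reporter cells; 4 h settle at 37C/5% CO2; compound + R1881 agonist, 16 h at 37C; LiveBLAzer B/G FRET substrate 2 h RT; fluorescence intensity read. qHTS format.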
# [18] = target: Androgen receptor (Homo sapiens) (UniProt P10275); experiment: qHTS assay to identify small molecule agonists of the androgen receptor (AR) signaling pathway (AID 743036; active means well fitted activation curve with a large enough effect in the signal ratio in the repeat runs, with a control signal flat, not every such curve was filed as active; the % refers to the signal ratio)
# Summary of the method: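 Following a 4 h settling period, AR-UAS-bla HEK293 cells were dosed with compounds for 16 h at 37C. A 2 h room-temperature incubation with LiveBLAzer B/G FRET substrate preceded the fluorescence measurement.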
# Androgen receptor (Homo sapiens), sequence (P10275 whole entry, looked up): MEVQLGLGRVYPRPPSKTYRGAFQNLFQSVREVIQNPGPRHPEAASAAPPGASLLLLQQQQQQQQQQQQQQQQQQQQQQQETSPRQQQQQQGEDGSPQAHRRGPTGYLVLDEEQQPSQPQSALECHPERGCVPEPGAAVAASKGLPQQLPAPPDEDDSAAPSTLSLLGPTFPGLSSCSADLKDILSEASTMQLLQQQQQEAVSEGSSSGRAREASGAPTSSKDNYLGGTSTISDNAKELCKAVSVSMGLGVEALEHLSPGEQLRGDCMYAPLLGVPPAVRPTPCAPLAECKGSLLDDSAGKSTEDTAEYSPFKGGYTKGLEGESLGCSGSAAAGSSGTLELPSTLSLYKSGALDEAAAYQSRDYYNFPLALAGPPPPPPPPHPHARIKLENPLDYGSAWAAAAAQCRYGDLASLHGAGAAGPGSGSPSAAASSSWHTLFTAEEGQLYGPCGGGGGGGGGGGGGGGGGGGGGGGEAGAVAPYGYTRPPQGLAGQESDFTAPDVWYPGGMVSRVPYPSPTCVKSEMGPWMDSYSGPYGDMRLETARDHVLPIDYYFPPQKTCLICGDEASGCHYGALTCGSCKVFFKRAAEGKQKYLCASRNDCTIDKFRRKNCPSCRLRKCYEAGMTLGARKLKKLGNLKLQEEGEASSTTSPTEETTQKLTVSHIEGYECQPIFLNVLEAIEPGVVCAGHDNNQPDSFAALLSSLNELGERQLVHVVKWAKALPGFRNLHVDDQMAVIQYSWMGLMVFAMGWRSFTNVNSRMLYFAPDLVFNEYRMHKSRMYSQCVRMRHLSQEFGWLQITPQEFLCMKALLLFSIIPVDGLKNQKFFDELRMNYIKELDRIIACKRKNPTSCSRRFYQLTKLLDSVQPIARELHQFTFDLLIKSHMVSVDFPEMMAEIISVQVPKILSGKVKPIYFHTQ
Compound,outcome [1],Potency [2],outcome [3],outcome [4],outcome [5],Potency [6],Potency [7],Potency [8],Potency [9],Potency [10],Potency [11],Potency [12],Potency [13],outcome [14],Potency [15],Potency [16],Potency [17],outcome [18]
C=CC(=O)[O][Sn]([CH2]CCC)([CH2]CCC)[CH2]CCC,inactive,inactive,inactive,inactive,inactive,inactive,inactive,inactive,1550 nM (active),864 nM (active),864 nM (active),686 nM (active),1.23 µM (active),inactive,2170 nM (active),1720 nM (active),,
CC(C)NCC(O)c1ccccc1Cl (configuration not stated),inactive,inactive,inactive,inactive,inactive,inactive,inactive,inactive,inactive,inactive,inactive,inactive,inactive,inactive,inactive,inactive,inactive,inactive
O=c1[nH]c(Cl)c(Cl)cc1Cl,inactive,inactive,inactive,inactive,inactive,inactive,inactive,inactive,inactive,inactive,inactive,inactive,inactive,inactive,inactive,inactive,,
CC(=O)[O][Sn]([c]1ccccc1)([c]1ccccc1)[c]1ccccc1,inactive,inactive,inactive,inactive,inactive,inactive,inactive,inactive,871 nM (active),122 nM (active),172 nM (active),172 nM (active),0.245 µM (active),,5450 nM (active),,,
N#CCCl,inactive,inactive,inactive,inactive,inactive,inactive,inactive,inactive,inactive,inactive,inactive,inactive,inactive,,inactive,,,
O=C1C2(Cl)C3(Cl)C4(Cl)C(Cl)(Cl)C5(Cl)C3(Cl)C1(Cl)C5(Cl)C24Cl (configuration not stated),inactive,inactive,inactive,inactive,inactive,inactive,inactive,inactive,24100 nM (active),30.1 µM (active) and 29.3 µM (active),13.5 µM (active) and 32.9 µM (active),19 µM (active) and 26.1 µM (active),38.3 µM (active) and 46.9 µM (active),inactive,,60100 nM (active),23500 nM (active),
CC1(C)C(C=C(Cl)Cl)C1C(=O)OC(C#N)c1ccc(F)c(Oc2ccccc2)c1 (configuration not stated),inactive,inactive,inactive,inactive,inactive,inactive,inactive,inactive,inactive,inactive,inactive,,inactive,,inactive,,,
CC1CN1 (configuration not stated),inactive,inactive,inactive,inactive,inactive,inactive,inactive,inactive,inactive,,,,inactive,,inactive,,,
ClSC(Cl)(Cl)Cl,inactive,inactive,inactive,inactive,inactive,inactive,inactive,,inactive,inactive,inactive,inactive,inactive,,inactive,,,
Cc1cc2c3c(c1)C(c1ccccc1)=N[C@@H](NC(=O)c1ccncc1)C(=O)N3CC2,inactive,inactive,inactive,inactive,inactive,inactive,inactive,inactive,inactive,,61100 nM (active),,,,inactive,,,
[Cl-].[Cl-].[Sn+2],inactive,inactive,inactive,inactive,inactive,inactive,inactive,,inactive,inactive,inactive,inactive,inactive,,,,,
C#CC1(O)CCCCC1,inactive,inactive,inactive,inactive,inactive,inactive,inactive,,inactive,inactive,,inactive,inactive,,inactive,,,
c1ccc(N=NNc2ccccc2)cc1,inactive,inactive,inactive,inactive,inactive,inactive,inactive,inactive,inactive,,,63300 nM (active),inactive,,,,,
O.O.O.O.O.O.O.O=S(=O)([O-])[O-].[Co+2],inactive,inactive,inactive,inactive,inactive,inactive,inactive,,inactive,inactive,inactive,inactive,inactive,,inactive,,,
Oc1cc(Cl)c(Cl)c(Cl)c1Cl,inactive,inactive,inactive,inactive,inactive,inactive,inactive,inactive,21400 nM (active),,,,53.7 µM (active),inactive,,59700 nM (active),,

# Reference: PubChem BioAssay (Tox21)
